Here are results for 21 compounds from PubChem BioAssay AID743126 (The Scripps Research Institute Molecular Screening Center, 2013).

About 2,100 (0.57%) of roughly 370,000 compounds were called active. The list comes from a sample in which actives are over-represented; it also holds similar structures and randomly drawn compounds. Unmarked numbers belong to inactive results.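 Rule for the calls: active = inhibition above mean plus 3 SD of compounds lying within the high and low control bounds (cut at about 19% in these data); inactive = the rest.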

The target of the assay is Group 3 secretory phospholipase A2 (Homo sapiens) (UniProt Q9NZ20). Description: HGIII-sPLA2 enzyme inhibition – biochemical, QFRET, BODIPY PC-A2 liposome substrate, primary screen (AID 743126).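 Note: 0% = median of test compound wells and 100% = no enzyme DMSO wells.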 The conditions noted are these: QFRET BODIPY PC-A2 liposome hydrolysis, fluorescence; at 12.2 µM; hits give high values.
Sequence of Group 3 secretory phospholipase A2 (Homo sapiens) (Q9NZ20 whole entry, looked up): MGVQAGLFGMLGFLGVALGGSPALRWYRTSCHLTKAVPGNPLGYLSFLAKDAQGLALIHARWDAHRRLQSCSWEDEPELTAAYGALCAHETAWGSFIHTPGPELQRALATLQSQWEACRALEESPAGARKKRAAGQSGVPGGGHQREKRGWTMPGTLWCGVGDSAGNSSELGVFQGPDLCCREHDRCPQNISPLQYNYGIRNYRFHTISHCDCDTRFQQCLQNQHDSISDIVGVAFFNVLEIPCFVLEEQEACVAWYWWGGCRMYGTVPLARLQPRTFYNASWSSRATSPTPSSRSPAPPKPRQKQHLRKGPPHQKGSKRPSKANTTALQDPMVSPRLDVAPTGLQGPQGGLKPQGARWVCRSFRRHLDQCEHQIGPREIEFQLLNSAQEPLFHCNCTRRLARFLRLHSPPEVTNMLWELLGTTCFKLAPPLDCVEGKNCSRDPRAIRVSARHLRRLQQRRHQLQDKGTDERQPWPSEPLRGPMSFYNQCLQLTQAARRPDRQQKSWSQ
On to `CCc1ccc(-c2nn(-c3ccccc3)cc2CSC(=N)N)cc1`, for which the inhibition is 15.7%. For the compound `C/C(=N\NS(=O)(=O)c1cccc([N+](=O)[O-])c1)c1cc2ccccc2o1`, the inhibition is 3.51%. Under `COc1ccc(-n2c(SCC(=O)Nc3ccc4c(c3)OCCO4)nnc2-c2ccc(Cl)cc2)cc1` stands 0.31%; under `CC(C)=CCCC1(C)C=Cc2c(ccc3c2[nH]c2cc(O)c(C)cc23)O1` (stereo unspecified), 22.9% (active); under `CCC(=O)OCCCN1C(=O)CCC12CCC(c1ccccc1)CC2` (stereo unspecified), -0.68%. Under `C[C@H]1[C@H](NC(=O)c2cccc(N(C)C)c2)CC[C@@]23CCCN2C(=O)CCC[C@@H]13` stands -4.79%; under `CCOC(=O)C1CCN(C(=O)C(C)(C)NC(=O)Nc2ccc(F)c(F)c2)CC1`, 1.05%; under `O=C(CCCCCN1C(=O)C2C3C=CC(C3)C2C1=O)Nc1ccccn1` (stereo unspecified), -2.55%.

Regarding `Cc1ccc(NC(=S)NNC(=O)CSc2nnc(SCc3ccccc3Cl)s2)cc1`, the inhibition is 19.7% (active).

Take `Cc1cc(C)cc(NC(=O)N2CCC(N(C)CCC(C)C)CC2)c1`: the inhibition was 10.3%. The value for `NC(c1csc(NC(=O)Nc2ccccc2Oc2ccccc2)n1)c1ccccc1Cl` (stereo unspecified) was 24.4% (active); that for `O=C1CCC2(CCC(c3ccc(Cl)cc3)CC2)N1CCO` (stereo unspecified) was 7.89%; that for `Cc1nn(C)cc1C(=O)NNC(=S)Nc1ccc(Cl)cc1` was 7.95%. As for `c1ccc(C2=Nc3cccc4cccc(c34)N2)cc1`, the inhibition is 38.6% (active). Under `CC(=O)NN1C(=O)c2ccccc2NC1c1ccccc1` (stereo unspecified) stands 4.64%; under `COc1ccc(-n2c(COc3ccccc3)nnc2SCC(=O)Nc2ccc3c(c2)OCO3)cc1`, -23.7%; under `N#CC1(Nc2ccc3c4c(cccc24)CC3)CCCCC1`, -35.6%.

For `CN(C)CC(=O)N[C@@H]1C[C@@H]2O[C@H](CO)CC[C@@H]2O[C@@H]1CCc1ccc(C#Cc2ccccc2)cc1`, the inhibition is -19.5%. Under `COc1ccc(N2CCN(CCNS(=O)(=O)c3ccc(C(C)(C)C)cc3)CC2)cc1` stands -8.25%; under `CCOC(=O)[C@]12CCCC=C1N(Cc1ccc(OC)cc1)C(=O)[C@@H]2CC(=O)NCc1cccs1`, -4.75%. On to `NC(=O)C1(C(N)=O)OC1c1ccc(Cl)cc1Cl` (stereo unspecified), for which the inhibition is -4.76%.

The term inhibition denotes the change of the read-out against control, counted positive when it falls.
